# In PubChem BioAssay (EPA / NIEHS):
# “And” between values parts separate entries of the source, which are not always exact repeats. Equal entries are not always repeated. Some compounds were tested as several samples or in several runs, with calls that do not always agree. The source made the active and inactive calls. Rule for the calls: active = hit-call score of the fitted dose curve at least 0.9, where 1 is the maximum; inactive = score below 0.9.
# Assay: BSK_LPS_PGE2: BioMAP Diversity Plus: LPS Assay for Prostaglandin E2 (PGE2) Biomarker Activity (AID 2283082)
# Settings: primary human HUVEC with PBMC; actives raise or lower the signal
# Description: BSK_LPS is a cell-based, multiplexed-readout assay that uses umbilical vein endothelium and peripheral blood mononuclear cells, a human vascular primary cell co-culture, with measurements taken at 24 hours after chemical dosing in a 96-well plate.BSK_LPS_PGE2 is an assay component measured in the BSK_LPS assay. It measures PGE2 antibody related to regulation of gene expression using ELISA technology.Data from the assay component BSK_LPS_PGE2 was analyzed into 1 assay endpoint. This assay endpoint, BSK_LPS_PGE2, was analyzed with bidirectional fitting relative to DMSO as the negative control and baseline of activity. Using a type of binding reporter, gain or loss-of-signal activity can be used to understand changes in the signaling as they relate to the gene PTGER2. Furthermore, this assay endpoint can be referred to as a primary readout, because this assay has produced multiple assay endpoints where this one serves a signaling function. To generalize the intended target to other relatable targets, this assay endpoint is annotated to the gpcr intended target family, where the subfamily is rhodopsin-like receptor.
# The levels of cell surface (or secreted, indicated by the prefix "s") biomarker endpoints were measured by ELISA. Overt cytotoxicity to cells in confluent adherent cultures (all systems other than the BT system) was assessed by measuring total protein levels using sulforhodamine B (SRB) staining in parallel cultures at the time of biomarker measurements, indicated as SRB endpoints. For proliferation assays for adherent cell types, individual cell types are cultured at sub-confluence and relative cell numbers quantified by SRB staining at time points optimized for each system (48 h: 3C and CASM3C systems; 72 h: BT and HDF3CGF systems; 96 h: SAg system). SRB was performed by staining cells with 0.1% SRB after fixation with 10% TCA and reading wells at 560 nm.Viability and proliferation of PBMC (T cells) was quantified by Alamar Blue reduction for the SAg and BT systems. For PBMC viability (referred to as PBMC Cytotoxicity within the assay endpoint names), cells were plated (75,000/well in a 96-well plate) and then chemical samples added for 1 h before addition of activators, SEB and TSST-1 (20 ng/mL final concentration each). Cells were incubated for 90 h. Then, Alamar Blue (20 uL/well) (Invitrogen, Cat DAL1100) was added for 6 h, and the plates were read with a fluorescence microplate reader at 546/580 nm (excitation/emission). For PBMC proliferation, cells were plated and activated as above but incubated for only 16 h prior to addition of Alamar Blue. Plates were read after 6 h.
Structure (SMILES),outcome,AC50
CCCCCCCCC(CO)CCCCCC (stereo not given),inactive,–
CCCCCCCCCCCC(=O)N(C)CC(=O)O,inactive,5.24 µM (active)
C=C(C)C(=O)OCCCCCCCCCCCC,inactive,–
C1CNCCN1,inactive,–
Cc1c(O)cccc1O,inactive,–
CCCC(C)C(=O)OCC (stereo not given),inactive,–
Fc1ccc(Br)cc1,inactive,–
CC(C)C(=O)OCCc1ccccc1,inactive,–
Nc1ccc(C(=O)O)cc1,inactive,–
CCCCCCOC(=O)CCCCC(=O)OCCCCCC,inactive,–
CC=C(C)C(C)=O,inactive,–
CC(C)CCCCCOC(=O)CS,inactive,–
CCNc1nc(NC(C)(C)C)nc(OC)n1,–,0.0727 µM (active)
C=CC(=O)OCCCCCCCC(C)C,inactive,–
C[N+](C)(C)CCCNS(=O)(=O)C(F)(F)C(F)(F)C(F)(F)C(F)(F)C(F)(F)C(F)(F)C(F)(F)C(F)(F)F,–,19.3 µM (active) and 14.8 µM (active)
CC/C=C\C/C=C\C/C=C\CCCCCCCC(=O)OC,–,5.75 µM (active)
CCN1CN(CC)CN(CC)C1,inactive,–
CCCCCCC=O,inactive,–
CC=C(C)C=CC=C(C)C,inactive,–
Cc1ccc([N+](=O)[O-])cc1N,inactive,–

Structure (SMILES),outcome,AC50
O=C(Cl)c1c(Cl)c(Cl)c(C(=O)Cl)c(Cl)c1Cl,inactive,–
CCOC(=O)C1=NN(c2ccc(Cl)cc2Cl)C(C)(C(=O)OCC)C1 (stereo not given),–,8.97 µM (active)
CCCCC1C(=O)N(c2ccccc2)N(c2ccccc2)C1=O,inactive,–
CC(CCC(=O)O)(c1ccc(O)cc1)c1ccc(O)cc1,inactive,–
C=CC(=O)NCOCCCC,inactive,–
c1ccc2sc(SSN3CCOCC3)nc2c1,inactive,–
C=CC(=O)NC(C)(C)C,inactive,–
Nc1cccc(N)n1,inactive,–
O=C1CCCCCCCCCCCN1,inactive,–
CC1=CC=C(C(C)C)CC1,inactive,–
C=CC(=O)OCCCCCCOC(=O)C=C,–,2.13 µM (active)
CC(C)c1cccc(C(C)C)c1N,inactive,–
Oc1c(Cl)cc(Cl)c(Cl)c1Cl,inactive,–
COc1ccc(C(=O)c2ccccc2)c(O)c1,–,4.59 µM (active)
COc1ccc(C(=O)/C(Br)=C\C(=O)O)cc1,–,7.75 µM (active) and 6.87 µM (active)
CCCCCCCCCCCC(C)=O,inactive,–
CCCCCCCO,inactive,–
CCC1(C)C(=O)N(Cl)C(=O)N1Cl (stereo not given),inactive,–
CC(Cl)COP(=O)(OCC(C)Cl)OCC(C)Cl (stereo not given),inactive,–
